Source: PubChem BioAssay
Only some compounds are listed: those with a hit (about 2.3% of all), similar ones and a draw of the others.
RGS12 GoLoco inh: blocks human Gai1 binding to RGS12 GoLoco peptide, red readout; Gai1:RGS12 GoLoco peptide FP, rhodamine, 10 min; AID 880; Potency, µM (highest dose often 61.6 µM), for the others: top-dose activity, negative = inhibition, usual class: inhibitors; P63096; 230,000 compounds, 0.44% hits; active means well fitted inhibition curve with a large enough effect, not every such curve was filed as active; inactive means no such curve, though single readings can be large or run the other way; further: potency means the concentration at half of the fitted maximal effect; on the % scale 0 is the no-effect control and ±100 the full control effect; nearly all actives have a fitted effect of over 30% in size
Target sequence (P63096 whole entry, looked up): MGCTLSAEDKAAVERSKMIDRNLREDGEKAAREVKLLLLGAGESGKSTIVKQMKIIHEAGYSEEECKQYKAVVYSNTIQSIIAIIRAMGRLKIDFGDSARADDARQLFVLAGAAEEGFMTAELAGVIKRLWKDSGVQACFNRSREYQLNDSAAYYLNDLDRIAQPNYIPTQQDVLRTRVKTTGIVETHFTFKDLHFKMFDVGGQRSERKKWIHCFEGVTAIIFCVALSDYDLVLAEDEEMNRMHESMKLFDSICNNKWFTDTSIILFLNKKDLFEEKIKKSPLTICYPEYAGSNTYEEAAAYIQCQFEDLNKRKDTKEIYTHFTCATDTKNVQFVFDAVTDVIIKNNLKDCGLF
FBPA coupling cs: counter-screen for Giardia aldolase inhibitors: coupling enzyme system; coupling enzyme system counterscreen, AmpLite Red fluorescence; activity change, negative = inhibition, % at 58.2 µM, hits read low; 290,000 compounds, 0.67% hits; AID 2472; in the data active means activity change below about -30%; further: on the % scale 0 is the no-effect control and ±100 the full control effect
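Counterscreen of the coupled detection system alone, without aldolase: glyceraldehyde-3-phosphate coupling enzymes plus AmpLite Red readout. Compounds at 57.5 uM final, 10 min RT preincubation, 20 min RT reaction, fluorescence 525/598 nm.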
VDR inhibitor: blocks the human vitamin D receptor | P11473 | VDR-SRC2-3 peptide fluorescence polarization, 2 h | Potency, µM, for the others: max response, negative = inhibition, hits mostly inhibitors | 400,000 compounds, 0.93% hits; further: potency means the concentration at half of the fitted maximal effect; on the % scale 0 is the no-effect control and ±100 the full control effect
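Inhibition of the VDR/SRC2-3 peptide interaction is quantified by fluorescence polarization. Compounds (23 nl, pintool) incubate with the reagents for 2 hours at ambient room temperature.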
HTT aggregate: mutant huntingtin aggregation inhibition; 220,000 compounds, 1.1% hits; PC12 HttQ103-GFP aggregates, Acumen cytometry, 40 h; Potency, µM (doses to about 46.1 µM), inactives show top-dose activity change, negative = inhibition, hits mostly inhibitors; further: potency means the concentration at half of the fitted maximal effect; on the % scale 0 is the no-effect control and ±100 the full control effect; nearly all actives have a fitted effect of over 60% in size
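Inducible Q103 Huntingtin exon 1–GFP PC12 line, 1500 cells/well in phenol red free DMEM with 5% equine and 5% calf serum. Tebufenozide 100 nM induced expression; compounds titrated; aggregates quantified by cytometry.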
KDM4E inh: JMJD2E (human) inhibition; B2RXH2; JMJD2E catalytic domain, FDH-coupled NADH fluorescence (FDH is formaldehyde dehydrogenase); Potency, µM (top dose mostly 57.1 µM), for the others: at the highest dose activity change, negative = inhibition, hits mostly inhibitors; 230,000 compounds, 1.6% hits; AID 2147; active means well fitted inhibition curve with a large enough effect, not every such curve was filed as active; inconclusive means small, poorly fitted or top-dose-only effect, or another doubt; inactive means no such curve, though single readings can be large or run the other way;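 further: potency means the concentration at half of the fitted maximal effect; 0% = wells with enzyme and -100% = buffer wells without enzyme; nearly all actives have a fitted effect of over 50% in size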
Target sequence (B2RXH2 1-337 limits assumed): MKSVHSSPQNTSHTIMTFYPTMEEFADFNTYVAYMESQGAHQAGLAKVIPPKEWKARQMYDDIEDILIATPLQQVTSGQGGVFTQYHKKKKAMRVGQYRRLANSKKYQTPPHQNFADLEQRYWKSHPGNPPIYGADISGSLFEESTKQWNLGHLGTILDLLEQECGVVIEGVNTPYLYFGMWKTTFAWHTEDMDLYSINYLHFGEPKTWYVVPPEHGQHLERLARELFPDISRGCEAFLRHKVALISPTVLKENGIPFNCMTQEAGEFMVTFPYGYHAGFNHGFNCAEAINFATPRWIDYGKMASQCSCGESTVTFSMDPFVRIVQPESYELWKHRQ
HTT ATP protect: protects HTT-Q103 PC12 cells, measured by ATP | PC12 HTT-Q103 induced, cytoprotection, ATP luminescence, 40 h | 230,000 compounds, 0.14% hits | Potency, µM (series often up to 56.4 µM), for the others: cytoprotection (ATP increase), actives largely listed as activators; further: potency means the concentration at half of the fitted maximal effect; % of control where 0% means no effect; nearly all actives have a fitted effect of over 45% in size
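Compounds were screened for protection of PC12 cells against cell death after tebufenozide induction (100 nM final) of mutant Huntingtin exon 1 (Q103) fused to GFP.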
* = called active by the depositor; [ ] = another dose, or the depositor's remark. Unless noted, the call rests on the fitted dose curve; in most records, active means well fitted curve in the direction sought with a large enough effect; inconclusive means small, poorly fitted or top-dose-only effect, or another doubt; inactive means no such curve, though single readings can be large; an effect the other way counts as inactive or inconclusive.

`O=C1c2ccccc2C(=O)N1/N=C/c1ccc(O)c(O)c1` gave RGS12 GoLoco inh -11%, FBPA coupling cs 1, VDR inhibitor -2%, HTT aggregate -3% and KDM4E inh 16µM*.
`Cc1cc(-c2ccc(C)c(S(=O)(=O)Nc3cc(C)on3)c2)on1` gave VDR inhibitor -10%.
Screening Cc1noc(C)c1-c1nc(NCc2cccs2)c2ccccc2n1 returned RGS12 GoLoco inh -1%, FBPA coupling cs 1, VDR inhibitor 45µM* and HTT ATP protect -73%.
`Cc1ccc(-c2ccc(/C=C3/NC(=O)NC3=O)o2)cc1[N+](=O)[O-]` gave RGS12 GoLoco inh 11%, FBPA coupling cs 0, VDR inhibitor 8%, HTT aggregate -15% and KDM4E inh -2%.
CCOC(=O)c1sc(N/N=C/c2cccc(C)c2)nc1C was read as RGS12 GoLoco inh 14%, FBPA coupling cs -2, VDR inhibitor 3%, HTT aggregate 19%, KDM4E inh inconclusive and HTT ATP protect 5%.
Screening CC(C)NS(=O)(=O)c1ccc(CCC(=O)N2CCCC2)cc1 returned RGS12 GoLoco inh -1%, FBPA coupling cs -2, VDR inhibitor 6% and KDM4E inh -4%.
Screening O=C(CSc1nnc(C2CC2)n1-c1ccccc1)N1CCNC1=O returned VDR inhibitor -5%.
Screening CCc1nc2cc(Cl)c(Cl)cc2[nH]1 returned RGS12 GoLoco inh -9%, FBPA coupling cs 6, VDR inhibitor -4%, HTT aggregate 11µM*, KDM4E inh 1% and HTT ATP protect -1%[0.074 µM].
For CCN(CCNC(=O)C1CCN(Cc2nc(-c3cccc(Cl)c3)oc2C)CC1)c1ccccc1 the results were RGS12 GoLoco inh 5%, FBPA coupling cs 2, VDR inhibitor -10%, HTT aggregate 10µM*, KDM4E inh inconclusive and HTT ATP protect -91%.
`CCOC(=O)CSC1=C(C#N)C(c2ccc(F)cc2)C(C(C)=O)=C(C)N1` (stereo unspecified) gave RGS12 GoLoco inh -2%, FBPA coupling cs -39*, VDR inhibitor -13%, HTT aggregate inconclusive, KDM4E inh inconclusive and HTT ATP protect -48%.
Screening CNc1ncnc2c1ncn2[C@H]1C[C@@H](OP(=O)(O)O)[C@H](COP(=O)(O)O)O1 returned HTT ATP protect 9%[1.9 µM].
For CCOC(=O)c1sc(N/N=C/c2ccccc2)nc1C the results were RGS12 GoLoco inh 4%, FBPA coupling cs -5, VDR inhibitor 45µM*, HTT aggregate 2%, KDM4E inh inconclusive and HTT ATP protect 34%[10 µM].
For C=CCc1cc(/C=C/c2nc(O)c([N+](=O)[O-])c(=O)[nH]2)cc(OC)c1O the results were RGS12 GoLoco inh -54%, FBPA coupling cs -2, VDR inhibitor 79µM*, HTT aggregate 13% and KDM4E inh -30%.
`CCCN1CCCc2cc(CN)ccc21` gave FBPA coupling cs -52*, VDR inhibitor 28µM*, HTT aggregate 13µM*, KDM4E inh inconclusive and HTT ATP protect -16%[10 µM].
For CC(=O)NC1=NN(C(C)=O)C(c2ccc(F)cc2)S1 (stereo unspecified) the results were RGS12 GoLoco inh 10%, FBPA coupling cs -2, VDR inhibitor 109%, HTT aggregate -9%[9.22 µM], KDM4E inh 7% and HTT ATP protect 0%[10 µM].
Screening CC(=O)c1c(C)oc2ccc(N(C(C)=O)S(=O)(=O)c3ccc(Cl)c([N+](=O)[O-])c3)cc12 returned RGS12 GoLoco inh 6%, FBPA coupling cs 3, VDR inhibitor 4%, HTT aggregate 11µM*, KDM4E inh -1% and HTT ATP protect -106%.
COc1ccc(C(=O)/C=C/c2cc(C(=O)O)cc3c2OCOC3)c(O)c1 was read as RGS12 GoLoco inh 9%, FBPA coupling cs -1, VDR inhibitor inconclusive, HTT aggregate -1%[9.22 µM], KDM4E inh -11% and HTT ATP protect 18%[10 µM].
Screening CC(C)(C)c1nc(NCCO)c2nnn(Cc3ccccc3)c2n1 returned FBPA coupling cs -2 and VDR inhibitor inconclusive.
CCOC(=O)C(C(=O)OCC)c1cc(Br)c2noc3c2c1C(=O)c1ccccc1-3 was read as RGS12 GoLoco inh -21%, FBPA coupling cs -64*, VDR inhibitor inconclusive, HTT aggregate inconclusive, KDM4E inh inconclusive and HTT ATP protect -87%.
`O=C(O)c1c(Cl)c(Cl)c(Cl)c(Cl)c1-c1c2cc(I)c(=O)c(I)c-2oc2c(I)c(O)c(I)cc12` gave RGS12 GoLoco inh 33%, FBPA coupling cs 3, VDR inhibitor 5.6µM*, HTT aggregate -10% and HTT ATP protect -235%.
Screening O=C(NC1CCCc2ccccc21)C1CCN(c2c3c(nc4ncnn24)CCC3)CC1 (stereo unspecified) returned RGS12 GoLoco inh 7%, FBPA coupling cs 0, VDR inhibitor -6%, HTT aggregate -17%, KDM4E inh -10% and HTT ATP protect 5%.
Screening Cc1nnc(SC(C)C(=O)Nc2ccc(Cl)cc2Cl)[nH]c1=O (stereo unspecified) returned VDR inhibitor 6%.
Screening Cc1ccc(CNC(=O)CSc2ncc3c(n2)-c2ccc(Cl)cc2N(Cc2ccccc2)S3(=O)=O)cc1 returned VDR inhibitor -3%.
N#C/C(=C\c1ccc(OCC(N)=O)cc1)c1ccccc1 was read as RGS12 GoLoco inh 0%, FBPA coupling cs 0, VDR inhibitor -4%, HTT aggregate -23% and KDM4E inh inconclusive.
`CCS(=O)(=O)C1=NSC2=NC(=O)/C(=C\c3ccc(OS(=O)(=O)c4ccccc4)c(OC)c3)C(=N)N21` gave FBPA coupling cs 7 and VDR inhibitor 50µM*.
O=C(NCCc1ccccc1)Nc1cccc(Cl)c1 was read as RGS12 GoLoco inh 42%, FBPA coupling cs -5, VDR inhibitor -5%, HTT aggregate -18%, KDM4E inh -2% and HTT ATP protect 30%[10 µM].
Screening Nc1ccc(O)cc1 returned RGS12 GoLoco inh -37%, VDR inhibitor 79µM* and HTT ATP protect inconclusive.
Clc1ccc(N=c2ssnc2Cl)nc1 was read as RGS12 GoLoco inh 10%, FBPA coupling cs 1, VDR inhibitor 5.6µM*, HTT aggregate -18%[9.22 µM], KDM4E inh -6% and HTT ATP protect -35%[10 µM].
`O=C(O)CN1C(=O)/C(=C\c2cccc(OCc3ccc(Cl)cc3)c2)SC1=S` gave FBPA coupling cs 11 and VDR inhibitor 50µM*.
CCOP(=O)(OCC)/C(=N/OC(=O)c1ccc(OC)cc1)C(N)=O was read as RGS12 GoLoco inh 4.5µM*, FBPA coupling cs 0, VDR inhibitor 13%, HTT aggregate -9%[9.22 µM], KDM4E inh 0% and HTT ATP protect 0%[10 µM].
For CN1CCN(CC(O)COCCOc2ccc(Br)cc2)CC1 (stereo unspecified) the results were RGS12 GoLoco inh 2%, FBPA coupling cs 0, VDR inhibitor 25µM*, HTT aggregate -8% and KDM4E inh 8%.
